# In all, about 360,000 compounds went through this assay and about 3,500 (0.97%) were called active.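 Rule for the calls: active = activation above a per-plate cutoff, the mean activation of sample wells on that plate plus 3 SD (cut at about 8% in these data); inactive = the rest.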 The entries come from a sample that favours actives as a whole.
# Biological target: Melanocortin receptor 4 (Homo sapiens) (UniProt P32245)
# Assay: activators of MC4R beta-arrestin recruitment – cell-based, luminescence, agonist arm of biased-ligand search, primary screen (AID 540308)
# Settings: U2OS MC4R beta-arrestin complementation, at 8.9 µM, stronger effect = higher value, percent of melanotan II response, DMSO zero
# Chain of Melanocortin receptor 4 (Homo sapiens) (P32245 whole entry, looked up): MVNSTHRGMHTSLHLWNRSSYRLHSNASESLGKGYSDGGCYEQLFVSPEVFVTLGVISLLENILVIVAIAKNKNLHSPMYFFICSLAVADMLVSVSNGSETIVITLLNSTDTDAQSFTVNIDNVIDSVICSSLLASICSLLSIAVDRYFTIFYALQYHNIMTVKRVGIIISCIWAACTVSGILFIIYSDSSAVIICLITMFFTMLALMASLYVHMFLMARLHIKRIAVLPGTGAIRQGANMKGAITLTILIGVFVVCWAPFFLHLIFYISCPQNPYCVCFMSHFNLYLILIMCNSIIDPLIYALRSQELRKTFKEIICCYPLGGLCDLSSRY
row,Compound,activation
1,O=C(CCl)N(Cc1cccc([N+](=O)[O-])c1)c1cccc(Cl)c1,20.4% (active)
2,CCOc1cc(/C=N/NC(=O)OC)ccc1OCCSc1ccc(Cl)cc1,4.19% (inactive)
3,O=C(O)c1ccccc1-c1cccc2nncn12,1.15% (inactive)
4,CCS(=O)(=O)Nc1cccc(-c2cc(-c3ccccc3)c3cc(C)ccc3n2)c1,8.87% (active)
5,CCc1nc2c(OCCOc3ccccc3)cccn2c1N(C)C(=O)c1ccc(OC)cc1,-0.76% (inactive)
6,CN(CC(=O)Nc1ccc(Cl)cc1)C(=O)c1ccc(COc2ccccc2)cc1,23.3% (active)
7,CCOC(=O)C1(C)CCCN(C(=O)c2ccc(N(C)C)cc2)C1 (stereo not given),-1.51% (inactive)
8,CC1(C(=O)NS(=O)(=O)Cc2cccc(Cl)c2)CCN1C(=O)Cc1ccc(Cl)cc1Cl (stereo not given),1.12% (inactive)
9,CC(C)Cc1ccc(-c2cc3nc(NCc4cccc(Cl)c4)ccn3n2)cc1,-1.5% (inactive)
10,COc1ccc(NC(=O)C2Cc3c(-c4ccc5c(c4)OCO5)ccnc3O2)cn1 (stereo not given),2.24% (inactive)
11,CCOC(=O)C1(C)CCCN(C(=O)c2ccc(F)c(Cl)c2)C1 (stereo not given),-0.39% (inactive)
12,COc1ccc(CC(=O)Nc2cc(S(=O)(=O)N3CCCCC3)ccc2N2CCN(C)CC2)cc1,-2.51% (inactive)
13,COC(=O)C1=C(O)/C(=C/c2ccc(OCC(=O)Nc3ccccc3)cc2)N=C1C,-2.96% (inactive)
14,Cc1ccnc(N2C(=O)c3ccc([N+](=O)[O-])cc3C2=O)c1,-1.22% (inactive)
15,O=C(NC(c1ccc(Cl)cc1)c1cnccn1)C1CCN(Cc2ccc(Cl)cc2)CC1 (stereo not given),-0.34% (inactive)
16,Cc1cc(C)cc(NS(=O)(=O)Cc2ccccc2)c1,0.25% (inactive)
17,COCCNc1nc(Nc2ccccc2Cl)c2sc(-c3ccccc3)cc2n1,10.6% (active)
18,COc1ccc(CNc2nnnn2C)cc1,-2.31% (inactive)
19,COc1cc(C(=O)OC(C)C(=O)NCC2CCCCC2)cc(NC(=O)c2ccco2)c1OC (stereo not given),13.3% (active)
20,CCN(CC(=O)Nc1ccccc1C(=O)NC1CC1)Cc1cccs1,-0.58% (inactive)

row,Compound,activation
1,CN(C(=O)CN1CCN(c2cc(-c3ccc(OCc4ccccc4)cc3)ncn2)CC1)c1ccccc1,-0.62% (inactive)
2,CCc1ccc(-c2cc(C(=O)NN3CCN(C)CC3)c3ccccc3n2)cc1,-0.59% (inactive)
3,O=C(Nc1ccc(Cl)cc1)C1Cc2c(-c3ccc4c(c3)OCO4)ccnc2O1 (stereo not given),1.36% (inactive)
4,OC[C@H]1O[C@@H](c2nc(-c3nc(-c4ccc(F)cc4)no3)cs2)[C@H](O)[C@@H](O)[C@H]1O,-1.58% (inactive)
5,CC1(C(=O)Nc2cccc3cccnc23)CCN1C(=O)CCC1CCCC1 (stereo not given),0.32% (inactive)
6,CCCC(=O)N1CCC1(C)C(=O)NCc1ccc(SC)cc1 (stereo not given),-2.08% (inactive)
7,COc1ccccc1Nc1ncnc2c1oc1ccccc12,0.07% (inactive)
8,Cc1ccc2nc(-c3ccncc3)cc(C(=O)Nc3ccncc3)c2c1,10.5% (active)
9,Cc1cc(NS(=O)(=O)c2ccc(NC(=O)c3cccc(OC(F)F)c3)cc2)nc(C)n1,0.09% (inactive)
10,Cc1nn2cc(-c3ccc(Cl)cc3)cnc2c1Br,13.2% (active)
11,CCNC(=O)C1CCCN(C(=O)c2ccc(OC)cc2OC)CC1 (stereo not given),0.47% (inactive)
12,N#Cc1nc(-c2cccc3ccccc23)oc1N,-1.15% (inactive)
13,CCCOc1ccc(F)cc1-c1cc(C(=O)NCc2ccc(F)cc2)[nH]n1,0.57% (inactive)
14,CCCCNc1nc2c(c(=O)n(C)c(=O)n2C)n1Cc1cccc(OC)c1,-2.77% (inactive)
15,NC(=O)Nc1ccc(C(=O)OCC(=O)NC2CCCc3ccccc32)cc1 (stereo not given),-2.32% (inactive)
16,Cc1ccc(NC(=O)NC(=O)N(C2CCCCC2)S(=O)(=O)c2ccccc2)cc1,9.21% (active)
17,CC(C)NC(=O)C1(C)CCCCN1Cc1cccc(C(F)(F)F)c1 (stereo not given),1.6% (inactive)
18,COc1cccc(/C=C2\SC(=S)N(CCCC(=O)N3CCOCC3)C2=O)c1,-0.8% (inactive)
19,COc1ccc(-n2nnc3c(=O)n(CC(=O)N4CCC(Cc5ccccc5)CC4)cnc32)cc1,3.13% (inactive)
20,Cc1cc(NC(=O)CSCC(=O)NC(C)c2ccccc2)no1 (stereo not given),3.59% (inactive)

row,Compound,activation
1,CC(=O)c1ccc(-c2cnc3c(NC=O)cc(-c4cccc(NS(C)(=O)=O)c4)cn23)cc1,-0.24% (inactive)
2,OC(c1ccc(Cl)cc1)c1ncc(-c2ccc(Cl)cc2)[nH]1 (stereo not given),1.64% (inactive)
3,Cc1ccc(S(=O)(=O)N(C)CC(=O)OCC(=O)Nc2ccccc2)cc1,-2.23% (inactive)
4,CS(=O)(=O)Nc1cccc(-c2cn3ccccc3n2)c1,-3.26% (inactive)
5,CC(=O)NC(c1cccc(F)c1)c1nc(-c2cccc(F)c2)cs1 (stereo not given),0.2% (inactive)
6,CCNC(=O)C1(C)CCCN1C(=O)c1ccc(N(C)C)cc1 (stereo not given),-0.82% (inactive)
7,CCc1ccc(CNC(=O)C2CCN(c3nnc(C)c4c(C)n(-c5ccc(C)cc5)nc34)CC2)cc1,26.2% (active)
8,N/C(=N\OC(=O)c1ccc2c(c1)OCO2)c1ccc(Br)cc1,0.57% (inactive)
9,COc1cccc(C(O)c2ncc(-c3ccc4ccccc4c3)[nH]2)c1 (stereo not given),-2.03% (inactive)
10,CC(=O)Nc1cc(-c2ccccc2F)cn2c(-c3cccc(C(F)(F)F)c3)cnc12,22.5% (active)
11,COc1cccc(C(O)c2nc(-c3ccc(C)c(C)c3)cs2)c1 (stereo not given),1.59% (inactive)
12,Cc1cc2c(=O)n(C)c(SCC(=O)c3cc4ccccc4o3)nc2s1,-0.92% (inactive)
13,CCCN=C1N(C)C[C@@H]2[C@@H]3C(=O)N(Cc4ccccc4)C(=O)[C@@H]3[C@](C)(C(=O)OC)N12,-1.43% (inactive)
14,CCOc1ccc2c(c1)cc(CN(C(=O)CC)C1CCCCC1)c1nnnn12,0.48% (inactive)
15,Cc1c(C#N)c(NC(=O)c2ccccc2)n(Cc2ccccc2)c1C,1.54% (inactive)
16,Cc1ccc(C(=O)Nc2c(C#N)c(C)c(C)n2Cc2ccccc2)cc1,0.7% (inactive)
17,O=C(Nc1cccc(Cc2ccccc2)c1)Nc1ccc2nc([C@@H]3O[C@H](CO)[C@@H](O)[C@H](O)[C@H]3O)[nH]c2c1,-0.22% (inactive)
18,N#Cc1ccccc1CN1C(=O)S/C(=C/c2cccn2-c2cccc(C(=O)O)c2)C1=O,1.23% (inactive)
19,O=C(NCc1cccnc1)c1cc(C2CCCN(C(=O)C3CCCCC3)C2)on1 (stereo not given),0.25% (inactive)
20,CCN1C[C@@H]2[C@@H]3C(=O)N(Cc4ccccc4)C(=O)[C@@H]3[C@](Cc3ccccc3)(C(=O)OC)N2C1=NC1CCCCC1,13.2% (active)
